A selection: hits, their analogues and other compounds. The true share with any hit is near 21%.
Pf growth 48h = P. falciparum growth inhibition at 48 hours (one generation); P. falciparum luciferase growth in erythrocytes, 48 h; Potency, µM (top dose mostly 28.7 µM), usual class: inhibitors; 310,000 tested, 5.9% active
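Here the parasites carry a stable luciferase gene and grow inside erythrocytes in Albumax-based RPMI medium with compound for one erythrocytic cycle. Activity is scored as loss of luminescent signal.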
Pf growth 96h = P. falciparum growth inhibition at 96 hour, primary screen for plastid delayed-death inhibitors; P. falciparum luciferase reporter growth, 96 h; 320,000 tested, 6.9% active; Potency, µM (doses to about 28.7 µM), hits mostly inhibitors; AID 504834
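Infected RBCs, 2% Hct / 0.05% parasitemia final; luciferase-reporter P. falciparum; cpd 96 h, 37 C, 5% CO2; luciferase detection reagent; luminescence.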
NS1 function inh = inhibitors of influenza NS1 protein function; 270,000 tested, 0.4% active; Potency, µM (doses to about 46.1 µM); calls by dose curve; further: actives are rising curves; nearly all actives have a fitted effect of over 50% in size
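Compounds were scored for reversing the slow growth caused by influenza A NS1 in S. cerevisiae, measured by optical density at 600 nm. Assay medium contained 2% galactose at pH 6.0; NS1-free yeast of the same strain were the positive control.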
FBPA Giardia inh = inhibitors of Giardia lamblia fructose-1,6-bisphosphate aldolase. A8B2U2. purified Giardia FBPA. Potency, µM (series often up to 59.6 µM), usual class: inhibitors. 290,000 tested, 0.71% active. AID 2451; further: nearly all actives have a fitted effect of over 55% in size
Target sequence (A8B2U2 whole entry, looked up): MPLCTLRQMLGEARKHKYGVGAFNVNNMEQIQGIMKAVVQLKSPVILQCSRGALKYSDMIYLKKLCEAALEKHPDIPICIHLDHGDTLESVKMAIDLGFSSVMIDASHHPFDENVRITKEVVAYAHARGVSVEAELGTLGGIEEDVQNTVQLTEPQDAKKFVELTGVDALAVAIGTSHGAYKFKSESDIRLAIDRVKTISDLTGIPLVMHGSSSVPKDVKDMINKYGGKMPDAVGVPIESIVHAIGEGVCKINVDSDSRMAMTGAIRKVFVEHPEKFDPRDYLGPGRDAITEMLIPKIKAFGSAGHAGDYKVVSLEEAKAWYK
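40 nM FBPA preincubated 10 min at RT with compound (up to 57.5 uM final), then substrate plus GAPDH/TPI/NAD/arsenate coupling and diaphorase/resazurin added. Fluorescence read after 20 min at RT, 525/598 nm.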
Shiga toxin inh = inhibitors of Shiga toxin in Vero cells. Vero cells, Shiga toxin protein synthesis inhibition reporter. inhibition, % at 38.7 µM. 290,000 tested, 9.2% active; in the data active means inhibition mostly above about 28%, no sharp cut-off; inactive means mostly below about 43%
Cycloheximide cs = counter-screen for Shiga toxin inhibitors: cycloheximide protein synthesis inhibition | cell reporter, cycloheximide protein synthesis inhibition counterscreen | max response, % | 300,000 tested, 12% active; in the data active means max response mostly above about 13%, no sharp cut-off; inactive means mostly below about 14%; further: read at 38.3 µM for the half of the compounds with a filed dose
Numbers stand for hits; – = inactive; ? = inconclusive; · = no result given; [ ] = another dose, or the depositor's remark. Unless noted, the call rests on the fitted dose curve; in most records, active means well fitted curve in the direction sought with a large enough effect; inconclusive means small, poorly fitted or top-dose-only effect, or another doubt; inactive means no such curve, though single readings can be large; an effect the other way counts as inactive or inconclusive.

SMILES | Pf growth 48h | Pf growth 96h | NS1 function inh | FBPA Giardia inh | Shiga toxin inh | Cycloheximide cs
CCc1[nH]nc(C(=O)NC2CCCN(Cc3ccccc3F)C2)c1C (stereo unspecified) | – | 13µM | – | · | – | –
COc1ccc(C2c3[nH]c4ccccc4c3C[C@H]3C(=O)N(c4ccccc4C(=O)N4CCC(C(=O)O)CC4)C(=O)N23)cc1 (stereo partly specified) | 12µM | ? | – | – | – | –
Cc1cccc(NC(=O)C2CCCN(C(=O)Nc3ccc(F)cc3)C2)c1 (stereo unspecified) | – | ? | – | – | – | –
CCc1ccccc1N(CC(=O)NC(C)(C)C)C(=O)CCC(=O)Nc1ccccn1 | – | ? | – | – | – | –
COc1ccccc1NS(=O)(=O)c1cc(N)ccc1N1CCCCC1 | 15µM | – | – | – | – | –
Cc1ccc(-c2cc(C(=O)N/N=C/c3ccoc3)c3ccccc3n2)cc1 | – | 9.28µM | – | · | – | –
CCCCNC(=O)C1c2ccccc2Oc2ccccc21 | – | – | – | – | – | –
COc1ccc(S(=O)(=O)N2CCCC2)cc1NC(=O)c1ccccc1 | – | 12µM | – | – | – | –
CC(C)(C)c1ccc(C(=O)Nc2ccc([N+](=O)[O-])cn2)cc1 | – | – | – | – | 76.1 | 58.1
COc1ccc(S(=O)(=O)N2CCCCC2)cc1NC(=O)CN(C)C1CCCCC1 | ? | ? | · | – | – | –
O=C1CC(NS(=O)(=O)c2ccccc2)CN1c1ccc2c(c1)OCCO2 (stereo unspecified) | – | ? | · | · | · | ·
CSc1ccccc1OCc1cc(C(=O)NCCN2CCCC(O)C2)no1 (stereo unspecified) | – | – | – | · | – | –
COC1C(O)COC1/C=C/c1ccccc1 (stereo unspecified) | · | · | · | –[12.9 µM] | · | ·
CC(=O)Nc1ccc(NC(=O)c2ccc(C)c(S(=O)(=O)Nc3cccc(C)c3)c2)cc1 | 12µM | – | – | – | – | –
Cc1nnc(SCc2nnc(-c3cccs3)o2)n1C | – | – | – | – | – | –
CC1CCCCC12NC(=O)N(CC(=O)NC(=O)Nc1ccc3c(c1)OCCO3)C2=O (stereo unspecified) | – | – | – | – | 104.8 | 33.2
CC1Sc2ccc(S(=O)(=O)N(C)Cc3ccccc3)cc2NC1=O (stereo unspecified) | – | ? | – | · | – | –
Clc1ccc2nc(N3CCNCC3)nc(-c3ccccc3)c2c1 | 11.7µM | –[5.75 µM] | – | – | – | –
CCOc1ccc(NC(=O)CC2C(=O)NCCN2C(=O)Nc2ccccc2)cc1 (stereo unspecified) | – | 14.7µM | – | – | – | –
Cc1cccc(N2C(N)=NC(N)=NC23CCCCC3)c1 | 2.08µM | ? | – | – | – | –
C(=N\Nc1nc2ccccc2s1)/c1ccco1 | – | – | – | – | 45 | 44
COC(=O)Cn1c(CN(C)Cc2ccccc2)nc2c1c(=O)n(C)c(=O)n2C | – | ? | – | – | · | –
Cc1ccc(C(=O)Nc2ccc3c(c2)CCC3)cc1 | – | ? | – | – | – | –
CN(C)c1cccc2c(C=C(C#N)C#N)ccc(N(C)C)c12 | – | – | – | – | – | –
CC12CCC(C(=O)N3CCN(C(c4ccccc4)c4ccccc4)CC3)(OC1=O)C2(C)C (stereo unspecified) | · | 1.7µM | – | – | – | –
SMILES | Pf growth 48h | Pf growth 96h | NS1 function inh | FBPA Giardia inh | Shiga toxin inh | Cycloheximide cs
CCN(CC)c1ccc(/C=C(/C#N)C(=O)NC(C)C)o1 | – | ? | – | – | 60.3 | 25.8
CCOc1ccc(NC(=O)N2CCc3ccccc3C2)cc1 | – | ? | – | – | 58.0 | 47.7
CCOc1ccc(N(CC(=O)NC2CCCCC2)S(=O)(=O)c2c(C)noc2C)cc1 | – | – | – | – | – | –
O=C(OCCOc1cccc(Cl)c1)c1cc(S(=O)(=O)N2CCOCC2)ccc1F | – | ? | · | · | · | ·
O=C(NC(CO)C(=O)OCc1ccccc1)OCc1ccccc1 (stereo unspecified) | – | – | · | · | · | ·
O=C(NCc1ccc2c(c1)OCO2)c1nn(-c2ccccc2)c(=O)c2ccccc12 | – | 0.74µM | – | – | – | –
CC1=CN2C(=NC(=O)CC2(C)C(=O)N(CC(=O)NC2CCCC2)Cc2ccc(Cl)cc2)C=C1 (stereo unspecified) | – | – | – | – | – | –
NC(=O)C1CCN(C(=O)NC2CC(=O)N(c3ccc4c(c3)OCCO4)C2)CC1 (stereo unspecified) | – | – | · | · | · | ·
COc1ccc(CCNC(=O)CN(CCc2ccccc2)S(C)(=O)=O)cc1OC | –[5.75 µM] | –[5.75 µM] | · | – | – | –
COCc1ccc(CN2CCC(C(=O)Nc3cccc(-c4cccc(Cl)c4)c3)CC2)o1 | 13µM | ? | – | · | – | –
Cc1c(C(=O)Nc2ccc3c(c2)OCCO3)oc2ccc(Br)cc12 | – | – | · | · | · | ·
O=C(NCc1ccco1)c1ccc(Cl)c(S(=O)(=O)N2CCc3ccccc32)c1 | ? | ? | – | – | – | 17
O=c1[nH]c(C2CCN(S(=O)(=O)c3cccc(C(F)(F)F)c3)CC2)nc2c1nnn2Cc1cccc(F)c1 | 7.4µM | ? | – | – | – | –
CC1CCCN(CCCOc2ccc(Br)cc2Cl)C1 (stereo unspecified) | ? | ? | – | ? | 41.2 | 21.8
Cc1cccc(C(=O)c2cn[nH]c2-c2ccc(C)cc2O)c1 | – | ? | – | – | · | –
Cc1ccc(OCc2cc(C(=O)N3CCC(c4ccccc4Cl)C3)no2)cc1C (stereo unspecified) | – | ? | – | – | 73 | 63
CCOc1ccccc1NC(=O)c1cc(C(=O)c2cc(OC)ccc2O)coc1=N | 4.7µM | 2.3µM | – | – | – | –
O=C(NCc1cccnc1)c1sc2cc(Cl)ccc2c1Cl | – | – | – | – | – | –
CCCc1nc2oc3c(NCCN(C)C)ncnc3c2c2c1CCCC2 | 13µM | ? | – | – | – | –
CC(=O)c1cccc(NC(=O)c2sc(Cl)nc2C)c1 | – | ? | – | – | · | –
O=C(NCCc1ccccc1)c1ccc(S(=O)(=O)N2CCCC2)cc1 | – | – | · | · | · | ·
CN1C(=O)NC(=O)[C@]2(Cc3ccccc3N3CCN(c4ccccc4)CC32)C1=O (stereo partly specified) | · | – | – | – | – | 30.6
CC1CCCC(C)N1C(=O)COC(=O)c1n[nH]c(=O)c2ccccc12 (stereo unspecified) | – | – | · | · | · | ·
COc1ccccc1-n1cnc2cc(NC(=O)c3ccco3)ccc21 | – | · | – | – | – | –
Cc1nc(-c2ccc(S(=O)(=O)Nc3ccc(S(N)(=O)=O)cc3)cc2)co1 | – | 10µM | – | – | – | –
Cc1nc(C)c(C(=O)O)s1 | – | – | – | – | – | –
CC(C)(C)N(Cc1ccccc1)C(=O)COC(=O)C1CCN(c2ccc(C(F)(F)F)cn2)CC1 | 10µM | ? | · | · | · | ·

Bioassay records: PubChem BioAssay, National Center for Advancing Translational Sciences (NCATS)
